Screening data as filed in PubChem BioAssay.
An excerpt weighted towards active compounds, which were near 2.1% of everything screened.
NRP1-CendR mod: NRP-1/CendR interaction modulation. AID 602438. hit rate 0.85% among 360,000. inhibition, % at 25 µM. FAM-RPARPAR peptide binding to NRP-1, fluorescence polarization. O14786;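 active = inhibition or corrected inhibition above about 18%, plus a signal ratio from 0.5 to 1.5, limit read from the data, passing the limit was not always enough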
PABP1 MLLE inh: blocks PAM2 peptide binding to the PABP1 MLLE domain; P11940; GST-MLLE / FITC-PAM2 fluorescence polarization; inhibition, % at 20 µM; hit rate 0.36% among 360,000; AID 588489; in the data active = inhibition above about 35%, passing the limit was not always enough;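 also: plate controls were DMSO wells with GST-MLLE for no effect and wells lacking GST-MLLE protein for full effect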
eIF4H inh: inhibitors of RNA binding by human eIF4H | Q15056 | eIF4H fluorescence polarization binding assay | inhibition, % at 35 µM | hit rate 0.94% among 290,000;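 also: calls also rest on retests at 20 µM and on dose response follow-up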
PABP FP inh: PABP-poly(A) binding inhibition; P11940; PABP-poly(A) RNA binding, fluorescence polarization; inhibition, % at 35 µM; hit rate 1% among 290,000; AID 2014;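 also: calls also rest on retests at 20 µM and on dose response follow-up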
* = called active by the depositor. Unless noted, no rule for the calls is given here.

What do the screens show for `Cc1ccccc1-n1ncc2c1CC(C)(C)CC2NC(=O)CSc1ccncc1` (stereo unspecified)?
NRP1-CendR mod: -1.0; PABP1 MLLE inh: 0.9; eIF4H inh: -7.9; PABP FP inh: -3.1

What do the screens show for `CCOC(=O)CNC(c1ccccc1)c1cc(Br)ccc1NC(=O)CCN1CCOCC1` (stereo unspecified)?
NRP1-CendR mod: -0.4; PABP1 MLLE inh: 4.0; eIF4H inh: 3.4; PABP FP inh: -5.5

How did CCCN(C(=O)CSc1cc(-c2ccccc2)c2ccc(OC)cc2n1)C1CCS(=O)(=O)C1 (stereo unspecified) do in these assays?
NRP1-CendR mod: -6.2; PABP1 MLLE inh: 6.0; eIF4H inh: -4.0; PABP FP inh: -27.7

How did CCn1c(=S)sc2c(=O)n(CC(=O)NCCCc3ccccc3)c(C)nc21 do in these assays?
NRP1-CendR mod: 26.1*; PABP1 MLLE inh: 7.2; eIF4H inh: 0.9; PABP FP inh: -5.1

How did O=C1C(Cl)=C(N2CCN(Cc3ccccc3)CC2)C(=O)N1Cc1ccccc1 do in these assays?
NRP1-CendR mod: -2.2; PABP1 MLLE inh: 64.8*; eIF4H inh: 18.0; PABP FP inh: 30.7

What do the screens show for `N#CC1=C(N)Oc2c(oc(CO)cc2=O)C1c1ccccc1[N+](=O)[O-]` (stereo unspecified)?
NRP1-CendR mod: -9.2; PABP1 MLLE inh: -0.6; eIF4H inh: 24.2; PABP FP inh: 28.6

Results for COC(=O)[C@H](CC(C)C)NS(=O)(=O)N[C@@H](CC(C)C)C(=O)OC ?
NRP1-CendR mod: 3.5; PABP1 MLLE inh: -13.6

What do the screens show for `CCOC(=O)C1=CCN(S(=O)(=O)c2ccccc2Br)C1c1ccccc1` (stereo unspecified)?
NRP1-CendR mod: 25.2*; PABP1 MLLE inh: -1.0

Results for COc1ccc(NS(=O)(=O)c2ccc(N3CCCC3)c(NC(=S)Nc3ccc(SC(F)F)cc3)c2)cc1 ?
NRP1-CendR mod: -2.5; PABP1 MLLE inh: 40.3*; eIF4H inh: -12.3; PABP FP inh: 4.4

Results for NC(=S)NNC(=S)Nc1ccccc1 ?
NRP1-CendR mod: 39.4*; PABP1 MLLE inh: 36.4; eIF4H inh: -5.4; PABP FP inh: 8.8

What do the screens show for `COc1ccc(NC(=O)CC(C)c2ccccc2)cc1S(=O)(=O)N1CCOCC1` (stereo unspecified)?
NRP1-CendR mod: -4.6; PABP1 MLLE inh: -6.8

Results for CC(C)N(Cc1nccn1C)C(=O)CC1C(=O)NCCN1Cc1ccc(F)c(F)c1 (stereo unspecified) ?
NRP1-CendR mod: 11.9; PABP1 MLLE inh: 10.7; eIF4H inh: 31.6; PABP FP inh: 6.3

How did COc1cc(CCC(=O)Nc2ccc(S(=O)(=O)NC3=NCCCCC3)cc2)cc(OC)c1OC do in these assays?
NRP1-CendR mod: 9.0; PABP1 MLLE inh: -79.7; eIF4H inh: active; PABP FP inh: 78.3

Results for COc1ccc(N2CC(C(=O)N3CCN(c4ccccc4F)CC3)CC2=O)cc1 (stereo unspecified) ?
NRP1-CendR mod: 11.4; PABP1 MLLE inh: 4.4; eIF4H inh: -3.3; PABP FP inh: 3.3

Results for O=c1ccn([C@@H]2O[C@H](CNS(=O)(=O)C3CC3)[C@@H](O)[C@H]2O)c(=O)[nH]1 ?
NRP1-CendR mod: -12.8; PABP1 MLLE inh: 4.3

Results for CC(C)(CS(=O)(=O)[O-])NC(=O)CC[N+](C)(C)CCO ?
NRP1-CendR mod: -32.2; PABP1 MLLE inh: 0.6; eIF4H inh: 87.8*; PABP FP inh: 50.6*

What do the screens show for `N#CCSc1ccccc1NC(=O)CN1C(=O)C2CC=CCC2C1=O` (stereo unspecified)?
NRP1-CendR mod: 123.7; PABP1 MLLE inh: 48.7

How did COc1ccc(C(C)=O)cc1Cn1c(C)c(C(=O)NC2CC2)sc1=O do in these assays?
NRP1-CendR mod: -10.5; PABP1 MLLE inh: 11.8

What do the screens show for `NC(=O)NC(=O)CC1S/C(=N/N=C/c2ccccc2)NC1=O` (stereo unspecified)?
NRP1-CendR mod: 11.8; PABP1 MLLE inh: -7.0; eIF4H inh: 4.3; PABP FP inh: -10.1

What do the screens show for `C/C(=N\NC(=O)C1CCCC1)c1ccc(C(C)C)cc1`?
NRP1-CendR mod: 26.8*; PABP1 MLLE inh: 12.4; eIF4H inh: -0.7; PABP FP inh: -0.4

How did COC(=O)C[C@H]1c2cc(C(F)(F)F)ccc2S(=O)(=O)N1Cc1ccc(OC)cc1 do in these assays?
NRP1-CendR mod: 21.7; PABP1 MLLE inh: -9.6

Results for CCCCN1CC[C@H]2C=CC[C@@H](C(=O)NCCc3ccccc3)[C@H]2C1=O ?
NRP1-CendR mod: 14.3; PABP1 MLLE inh: 9.8

Results for CC(=O)Nc1cccc(OCC(=O)Nc2ccccc2)c1 ?
NRP1-CendR mod: -5.7; PABP1 MLLE inh: 12.4; eIF4H inh: active; PABP FP inh: 62.0

What do the screens show for `CCN1C(=O)[C@H]2[C@H]3CN=C(SCC(=O)c4ccccc4)N3[C@@](C)(C(=O)OC)[C@H]2C1=O`?
NRP1-CendR mod: 6.4; PABP1 MLLE inh: 45.1*

Results for Cc1ccccc1NC(=S)N1CCCC(c2nc3ccccc3[nH]2)C1 (stereo unspecified) ?
NRP1-CendR mod: 23.4*; PABP1 MLLE inh: -121.7; eIF4H inh: -4.8; PABP FP inh: -12.6

How did CNC(=O)c1[nH]cnc1C(=O)N[C@@H](Cc1ccccc1)C(=O)OC(C)(C)C do in these assays?
NRP1-CendR mod: 8.0; PABP1 MLLE inh: 5.4; eIF4H inh: 93.4*; PABP FP inh: active

Results for CN(Cc1ccccc1)C(=O)c1csc([C@@H]2O[C@H](CO)[C@H](O)[C@H](O)[C@H]2O)n1 ?
NRP1-CendR mod: -1.3; PABP1 MLLE inh: 5.6

Results for Cc1nn(C)c(C)c1N1C(=O)c2cccc3c(N)ccc(c23)C1=O ?
NRP1-CendR mod: 121.4; PABP1 MLLE inh: inactive; eIF4H inh: 128.6; PABP FP inh: 117.7*

Results for CCn1c(C)cc2c(c1=O)C(c1ccncc1)C(C#N)=C(N)O2 (stereo unspecified) ?
NRP1-CendR mod: -13.2; PABP1 MLLE inh: 3.9; eIF4H inh: 5.8; PABP FP inh: 2.1

What do the screens show for `CCOC(=O)c1c(N)sc2c1CCS(=O)(=O)C2`?
NRP1-CendR mod: -12.5; PABP1 MLLE inh: 38.9*; eIF4H inh: 18.4; PABP FP inh: 37.5

Results for CN(C1CCCCC1)S(=O)(=O)c1ccc(NC(=S)NC(=O)c2cccs2)cc1 ?
NRP1-CendR mod: 10.5; PABP1 MLLE inh: 42.8*; eIF4H inh: -5.5; PABP FP inh: -7.6

How did CCCOc1ccc(S(=O)(=O)NNC(=O)c2cc3ccccc3o2)cc1 do in these assays?
NRP1-CendR mod: 1.8; PABP1 MLLE inh: -8.1; eIF4H inh: 4.1; PABP FP inh: 19.2

What do the screens show for `CCOc1ccc(S(=O)(=O)NNC(=O)c2cc3ccccc3o2)cc1`?
NRP1-CendR mod: 43.0*; PABP1 MLLE inh: 8.8; eIF4H inh: 4.3; PABP FP inh: 2.2

Results for CC(=O)N1c2ccc(S(=O)(=O)N3CCCC3C(=O)Nc3ccc(C)cc3)cc2CC1C (stereo unspecified) ?
NRP1-CendR mod: 0.4; PABP1 MLLE inh: 2.6; eIF4H inh: 53.6; PABP FP inh: 11.6*

Results for Cn1c(CNc2ccccc2O)nc2ccccc21 ?
NRP1-CendR mod: -2.4; PABP1 MLLE inh: 2.1; eIF4H inh: 86.4*; PABP FP inh: 69.2*

What do the screens show for `Cc1ccc(NC(=O)CN2C(=O)S/C(=C/c3ccncc3)C2=O)cc1`?
NRP1-CendR mod: -18.8; PABP1 MLLE inh: 47.9*; eIF4H inh: 5.3; PABP FP inh: 0.2

How did COc1cccc(NC(=O)CSC(N)=O)c1 do in these assays?
NRP1-CendR mod: 3.2; PABP1 MLLE inh: 37.7*; eIF4H inh: 5.1; PABP FP inh: 31.6

How did N#C/C(=C\c1ccc(-c2ccc(C(=O)O)cc2)o1)C(=O)Nc1ccc(F)cc1 do in these assays?
NRP1-CendR mod: -57.3; PABP1 MLLE inh: -81.5; eIF4H inh: 87.0*; PABP FP inh: 70.4*
